The entries come from a sample that favours hits as a whole.
ALOX12 inh – ALOX12 (human) lipoxygenase inhibition; Potency, µM (titrated, usually from 108 µM), inactives show at the highest dose activity change, negative = inhibition, actives largely listed as inhibitors; AID 1671190; 1.1% of 580,000 active; purified 12hLO, xylenol orange hydroperoxide absorbance; further: potency means the concentration at half of the fitted maximal effect
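Purified human 12hLO (150 nM final) in 25 mM Hepes, 0.01% Triton X-100, pH 7.0 was preincubated 15 min at room temperature with compound. Then 40 uM arachidonic acid was added, 30 min. Hydroperoxide was read by Fe-XO absorbance ratio 573/405 nm.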
HT1080NT lethal – kills 2HG-producing HT-1080-NT fibrosarcoma cells; 1.6% of 360,000 active; Potency, µM (titrated, usually from 46.1 µM), inactives show at the top dose activity, negative = less viability, usual class: cytotoxic; HT-1080-NT fibrosarcoma viability, CellTiter-Glo ATP luminescence, 48 h; AID 686970;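 further: NT is the 2HG producing partner of a matched IDH1 knockdown line; potency means the concentration at half of the fitted maximal effect; 0% = DMSO-treated cells and -100% = media-only wells without cells; nearly all actives have a fitted effect of over 55% in size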
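Viability by CellTiter-Glo luminescence after 48 h compound exposure at 37C of HT-1080-NT cells (750/well, RPMI, 5% FBS). % activity scaled between DMSO wells and medium-only wells, then curve-fitted and categorized by curve class.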
TDP1 cell CPT – DT40-hTDP1 cell growth loss with CPT; Potency, µM (doses to about 46.2 µM), for the others: top-dose activity change, negative = growth inhibition, most hits filed as inhibitors; chicken DT40 Tdp1-/-;hTDP1 cells + 20 nM CPT, ATP luminescence, 48 h; AID 686979; 12% of 420,000 active; further: potency means the concentration at half of the fitted maximal effect; nearly all actives have a fitted effect of over 55% in size
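Chicken DT40 Tdp1-/- cells stably complemented with human TDP1 were seeded at 400 cells/well in medium containing 20 nM camptothecin, exposed to pin-transferred compounds, and grown at 37 °C for at least 48 hr. Viability was read as ATP luminescence.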
HT1080 IDH1KD tx – HT-1080 IDH1 knockdown cell toxicity (counter line); HT-1080 IDH1 knockdown viability, ATP luminescence, 48 h; Potency, µM (titrated, usually from 46.1 µM), without a hit: top-dose activity, negative = toxicity, actives largely listed as cytotoxic; 2% of 360,000 active;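 further: potency means the concentration at half of the fitted maximal effect; 0% = DMSO wells and -100% = cell-free medium wells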
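HT-1080-IDH1KD cells (IDH1 knocked down), 750/well in RPMI with 5% FBS, treated with compound 48 h at 37 degrees C. Viability by CellTiter-Glo luminescence, normalised to DMSO and no-cell wells; concentration-response curves classed.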
IL1B secr inh – blocks inflammasome-driven IL-1 beta release; THP-1 LPS/ATP IL-1B secretion, AlphaLISA, 16 h; stronger effect = lower value; 4.7% of 360,000 active; AID 743279; activity change, % at 57.5 µM; in the data active means activity change below about -50%; inconclusive means mostly about -30% to -49%
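Secreted IL-1B measured by AlphaLISA bead assay after 16 h compound exposure of THP-1 cells; compounds (final up to 57.5 uM) added 1 h before LPS (250 ng/mL) and ATP (1.25 mM) stimulation; lower signal means less secretion.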
TDP1 cell noCPT – qHTS for Inhibitors of human tyrosyl-DNA phosphodiesterase 1 (TDP1): qHTS in cells in absence of CPT; DT40 Tdp1-/- hTDP1 cells, no CPT, ATP luminescence, 48 h; Potency, µM (top dose mostly 46.2 µM), inactives show top-dose activity change, negative = growth inhibition, actives largely listed as inhibitors; 15% of 420,000 active; AID 686978, 2013; further: potency means the concentration at half of the fitted maximal effect; nearly all actives have a fitted effect of over 55% in size
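Seeded 400 DT40-hTDP1 cells/well (vehicle DMSO, no 20 nM CPT); pinned compounds; ≥48 hr at 37 °C; CellTiter-Glo luminescence as viability measure.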
An asterisk follows results filed as active; i = inactive; ? = inconclusive; . = no result shown; [ ] = dose if it differs, or a comment. Unless noted, the call rests on the fitted dose curve; in most records, active means well fitted curve in the direction sought with a large enough effect; inconclusive means small, poorly fitted or top-dose-only effect, or another doubt; inactive means no such curve, though single readings can be large; an effect the other way counts as inactive or inconclusive. Unless noted, on the % scale 0 is the no-effect control and ±100 the full control effect.

SMILES	ALOX12 inh	HT1080NT lethal	TDP1 cell CPT	HT1080 IDH1KD tx	IL1B secr inh	TDP1 cell noCPT
c1ccc(Cn2nnnc2C(c2cccnc2)N2CCN(c3ccccc3)CC2)cc1 (stereo not given)	2%	-25%	21µM*	-1%[9.24 µM]	-2	23µM*
Cc1cc(C)n(-c2ccc([N+](=O)[O-])cc2-c2nn[nH]n2)n1	i	-5%	-8%	-2%	18	8%
COCCSc1ccccc1C(=O)Nc1ccc(Cl)cc1	18µM*	-2%	?	-4%	?	?
Cc1ccc(CCNC(=O)c2ccc(NC(=O)N3CC(C)Sc4ccccc43)cc2)cc1 (stereo not given)	-2%	.	?	.	.	?
CC(=O)c1ccc(N2CCN(C(=O)C3CCN(S(=O)(=O)c4c(C)noc4/C=C/c4ccc(C)cc4)CC3)CC2)cc1	-7%	.	6.5µM*	.	.	2.6µM*
Cc1ccc(C)c(N2CN(CCC3=CCCCC3)CNC2=S)c1	?	27%	?	4%	?	21µM*
COc1ccc(NC(=O)CCn2c(=S)[nH]c3ccccc3c2=O)cc1OC	9%	18%	-9%	4%	0	-1%
COc1ccc(CCn2c(Br)nc3c2c(=O)n(C)c(=O)n3C)cc1	29%	.	.	.	.	.
CC(C)CCNc1nc2ccccc2nc1NS(=O)(=O)c1ccc(F)cc1	0%	.	.	.	.	.
Cc1cc(C)c(NC(=O)C(C)n2nnc3sc(-c4ccccc4)cc3c2=O)c(C)c1 (stereo not given)	?	.	?	.	.	0%
Cc1ccc(-c2nc3scc(CCNS(=O)(=O)c4ccc(F)c(C)c4)n3n2)cc1	-6%	.	?	.	.	21µM*
O=C(C1CCCN(S(=O)(=O)c2ccccc2)C1)N1CCCCC1 (stereo not given)	21%	8%	-22%	2%	43	-7%
Cc1ccccc1C(=O)c1cccn1CC(=O)NCCN1CCN(c2cccc(C)c2C)CC1	1%	23µM*	16µM*	21µM*	?	8.2µM*
Cc1ccc(Cc2nc(-c3ccccn3)no2)cc1	3%	8%	-11%	12%	-8	-14%
COc1ccccc1C(=O)Nc1cccc(NC(C)=O)c1	-20%	13%	-9%	18%	-8	0%
CC1CCCCC1NC(=O)c1cc2c(=O)n3ccccc3nc2n1C (stereo not given)	18%	1%	23µM*	-3%	18	16µM*
Cc1ccc(NC(NC(=O)c2ccco2)C(=O)c2ccc(C)cc2)cc1 (stereo not given)	2%	.	.	.	.	.
O=S(=O)(NCCc1csc2nc(-c3ccc(F)cc3)nn12)c1ccc(Br)cc1	0%	.	?	.	.	?
NC(=O)C(=O)N/N=C/C1CCCCC1	-14%	.	.	.	.	.
NC(=O)c1ccccc1NC(=O)/C=C/c1c(Cl)cccc1Cl	0%	-28%	?	?	-22	18µM*
CCOC(=O)c1cc(S(=O)(=O)N2CCN(c3cccc(C)c3)C(C)C2)[nH]n1 (stereo not given)	0%	.	16µM*	.	.	23µM*
COc1ccc(-c2cc3c(=O)n(CC(=O)Nc4cccc(Cl)c4)nc(C)n3n2)cc1	-16%	-4%	15µM*	-1%	4	?
COc1cnc(-c2ccccn2)nc1Sc1cccc(Cl)c1	-15%	?	1.3µM*	?	-8	1.3µM*
COc1ccc(C(=O)N2CCOCC3(CN(Cc4cc(F)ccc4F)C3)C2)cc1OC	1%[176 µM]	.	.	.	.	.
COc1ccc(OC)c(NC(=O)CSc2ccc(-c3ccco3)nn2)c1	?	-16%	?	-6%	55	?
COc1cc(CNc2ccc3[nH]c(=O)[nH]c3c2)ccc1OCc1cccc(C)c1	2%	?	?	-27%	-76*	?
Cc1cc(C)cc(Oc2coc3cc(OCC(=O)NC4CCCCC4)ccc3c2=O)c1	-10%	.	?	.	.	21µM*
CN(CCOc1ccc(Br)cc1)C(=O)CSc1nnc(-c2ccc(Cl)cc2)n1C	-28%	.	.	.	.	.
COc1ccc(Cl)cc1NC(=O)CSc1c2c(nc3ccccc13)CCC2	1%	.	21µM*	.	.	16µM*
c1ccc(-n2nnnc2Oc2ccc(-n3ccnc3)cc2)cc1	-5%	9%	-13%	6%	-64*	-9%

Screens from PubChem BioAssay.
